Mtb FBA inh: inhibitors of M. tuberculosis fructose-bisphosphate aldolase; P9WQA3; purified M. tuberculosis FBA, fluorescence read-out; inhibition, % at 1 µM; hit rate 2.3% among 360,000; AID 588726; in the data active = inhibition above about 27%;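 also: 0% = vehicle and 100% = reference inhibitor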
Target sequence (P9WQA3 whole entry, looked up): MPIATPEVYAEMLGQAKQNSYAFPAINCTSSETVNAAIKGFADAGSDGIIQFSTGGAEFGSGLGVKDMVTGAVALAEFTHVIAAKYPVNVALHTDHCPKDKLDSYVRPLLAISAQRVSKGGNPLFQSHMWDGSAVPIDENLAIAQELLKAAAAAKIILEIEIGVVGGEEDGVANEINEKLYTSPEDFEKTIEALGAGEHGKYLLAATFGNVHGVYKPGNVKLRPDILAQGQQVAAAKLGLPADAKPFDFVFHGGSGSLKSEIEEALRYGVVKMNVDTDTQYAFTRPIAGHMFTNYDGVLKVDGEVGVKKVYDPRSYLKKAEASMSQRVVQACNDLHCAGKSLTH
Mtb BioA inh: inhibitors of Mycobacterium tuberculosis BioA enzyme | purified M. tuberculosis BioA enzyme, plate reader | inhibition, % at 9.99 µM | hit rate 0.096% among 360,000 | AID 602481; in the data active = inhibition above about 40%
FadD28 binding: M. tuberculosis FadD28 bisubstrate binding inhibition; inhibition, % at 12.5 µM; FadD28 bisubstrate probe binding, fluorescence polarization; hit rate 0.22% among 360,000; in the data active = inhibition above about 8.5%, passing the limit was not always enough
GDH-TPI inh: counter-screen for M. tuberculosis FBA inhibitors: GDH-TPI coupled enzymes. GDH-TPI coupled enzyme counterscreen, NADH absorbance. inhibition, % at 4.8 µM. hit rate 1.2% among 360,000; in the data active = inhibition above about 30%;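 also: 0% = DMSO wells and 100% = wells lacking the enzyme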
Mtb hypoxia rep: reduces hypoxia-regulated biosensor signal in M. tuberculosis. M. tuberculosis hypoxia-regulated fluorescent reporter, fluorescence. fluorescence inhibition, % (no concentration beside the values). hit rate 0.1% among 300,000. AID 1159583; in the data active = fluorescence inhibition mostly above about 23%, no sharp cut-off; inactive = mostly below about 17%
Starred values were filed as active, the others as inactive. Hits are enriched below; roughly 2.9% of the tested compounds scored in any of these assays.

What do the screens show for `Nc1ccccc1C(=O)N=Nc1[nH]c(N)c2ccccc12`?
Mtb FBA inh: 4; FadD28 binding: -1; GDH-TPI inh: 18; Mtb hypoxia rep: -5

How did COc1cc(C=NNC(=O)c2cc(-c3ccccc3Cl)nc3ccccc23)cc(OC)c1O do in these assays?
Mtb hypoxia rep: 3

How did CCCc1cc(=O)oc2c3c(cc(OCC(=O)NCCN4CCOCC4)c12)OC(C)(C)CC3 do in these assays?
Mtb FBA inh: 180*; Mtb BioA inh: 3; FadD28 binding: -4; GDH-TPI inh: 11

How did CCOC(=O)c1ccc(NC(=O)CC2S/C(=N/N=C/c3c[nH]c4ccccc34)NC2=O)cc1 (stereo not given) do in these assays?
Mtb FBA inh: -3; FadD28 binding: -4; GDH-TPI inh: 32*

What do the screens show for `C[C@@H]1CCCCO[C@H](CN(C)S(=O)(=O)c2cn(C)cn2)[C@@H](C)CN([C@@H](C)CO)C(=O)c2cc(NC(=O)Cc3ccccc3)ccc2O1`?
Mtb BioA inh: 0

Results for COc1ccc(/C=[N+](\[O-])C2N(c3ccccc3)C(=S)SC2(C)C)cc1OC (stereo not given) ?
Mtb FBA inh: -2; FadD28 binding: -1; GDH-TPI inh: 32*; Mtb hypoxia rep: 15

How did CC(=O)Nc1cc(-c2ccc(S(C)(=O)=O)cc2)cn2c(-c3ccc(F)cc3)cnc12 do in these assays?
Mtb FBA inh: 0; Mtb BioA inh: 0; FadD28 binding: -3; GDH-TPI inh: 8

What do the screens show for `CCn1c(NCCCO)nc2c(c1=O)C(C)(CC)Cc1ccccc1-2` (stereo not given)?
Mtb FBA inh: 155*; FadD28 binding: -5; GDH-TPI inh: 19; Mtb hypoxia rep: -15

How did COc1ccc(-c2cnnc(N/N=C/c3ccc(O)c(OC)c3)n2)cc1 do in these assays?
Mtb FBA inh: -1; Mtb BioA inh: 1; FadD28 binding: -2; GDH-TPI inh: 55*

Results for CN(C)C(=O)c1cc2c(c(-c3cccc(-c4ccc(F)cc4)c3)n1)[C@@H](CCO)N([S@](=O)C(C)(C)C)C2 ?
Mtb BioA inh: 0

What do the screens show for `O=c1c(C=NCCCn2ccnc2)c(-c2ccccc2)[nH]n1-c1nc2ccccc2s1`?
Mtb FBA inh: -3; FadD28 binding: -4; GDH-TPI inh: 18; Mtb hypoxia rep: 4

Results for CCCCc1cc(=O)oc2c(CN3CCCC3)c(O)ccc12 ?
Mtb FBA inh: active; Mtb BioA inh: 0; FadD28 binding: -4; GDH-TPI inh: 4; Mtb hypoxia rep: 3

How did O=C(NN=Cc1cccnc1)c1cc2c(ccc3ccccc32)o1 do in these assays?
Mtb hypoxia rep: 8

How did O=C1NC(=S)S/C1=C\c1ccc(SCc2ccccc2)o1 do in these assays?
Mtb FBA inh: -9; Mtb BioA inh: 1; FadD28 binding: 18*; GDH-TPI inh: 17; Mtb hypoxia rep: 10

Results for CC1(C)NC(C)(C)c2nonc2C1=NO ?
Mtb hypoxia rep: 8

Results for Cc1ccc(-c2nc3ncccc3o2)cc1NC(=S)NC(=O)c1ccco1 ?
Mtb FBA inh: 2; FadD28 binding: -3; GDH-TPI inh: 0; Mtb hypoxia rep: -3

Results for Cc1onc(-c2ccccc2)c1C(=O)NNC(=S)NC(=O)/C=C/c1cccs1 ?
Mtb FBA inh: 0; Mtb BioA inh: -1; FadD28 binding: 0; GDH-TPI inh: 63*

Results for COc1ccc2cc(C(=O)/C=C/c3cc(OC)c(OC)c(OC)c3)ccc2c1 ?
Mtb FBA inh: 1; Mtb BioA inh: -3; FadD28 binding: -1; GDH-TPI inh: 16; Mtb hypoxia rep: 0

What do the screens show for `COc1ccc(-c2nn(CCC#N)cc2C=C(C#N)C#N)cc1`?
Mtb FBA inh: -1; Mtb BioA inh: -1; FadD28 binding: -6; GDH-TPI inh: 21; Mtb hypoxia rep: 6

How did C=CCNc1oc(-c2cccc3ccccc23)nc1C#N do in these assays?
Mtb FBA inh: active; Mtb BioA inh: -2; FadD28 binding: 1; GDH-TPI inh: 8; Mtb hypoxia rep: 18

Results for Nc1cc2sc(-c3ccc(C(=O)O)cc3)nc2cc1Cl ?
Mtb FBA inh: 139*; Mtb BioA inh: 1; FadD28 binding: 4; GDH-TPI inh: 26

How did C[C@H](NC(=O)C[C@@H]1C[C@H]2c3cc(NC(=O)NC4CCCCC4)ccc3O[C@H]2[C@H](CO)O1)c1ccccc1 do in these assays?
Mtb BioA inh: -1

Results for CC(C)c1ccccc1-n1c(SCC(=O)c2ccc3c(c2)NC(=O)CO3)nc2ccccc2c1=O ?
Mtb FBA inh: 122*; Mtb BioA inh: 4; FadD28 binding: -5; GDH-TPI inh: 13; Mtb hypoxia rep: 1

What do the screens show for `COc1ccc(NC(=O)N(C)C[C@@H]2Oc3ccc(NC(=O)Cn4cnnn4)cc3CC(=O)N([C@@H](C)CO)C[C@H]2C)cc1`?
Mtb BioA inh: 0

What do the screens show for `COc1c(/C=C2\SC(=Nc3ccccc3Cl)NC2=O)cccc1[N+](=O)[O-]`?
Mtb FBA inh: -2; Mtb BioA inh: 4; FadD28 binding: -3; GDH-TPI inh: 14; Mtb hypoxia rep: 2

How did Cc1cc(C(=O)N/N=C/C=C/c2ccc([N+](=O)[O-])cc2)n[nH]1 do in these assays?
Mtb FBA inh: 1; FadD28 binding: -1; GDH-TPI inh: 41*

How did Cc1cccc(S(=O)(=O)c2c(N)n(N=Cc3ccco3)c3nc4ccccc4nc23)c1 do in these assays?
Mtb hypoxia rep: 2

What do the screens show for `CC(C)CCn1c(N)c(C(=O)OCC2CCCO2)c2nc3ccccc3nc21` (stereo not given)?
Mtb FBA inh: 134*; Mtb BioA inh: 2; FadD28 binding: -13; GDH-TPI inh: 8; Mtb hypoxia rep: 9

How did Cc1cc(-c2ccccc2)nc(NN=Cc2ccccc2)n1 do in these assays?
Mtb hypoxia rep: 3

How did COc1ccc(-c2sc3ccccc3c2C#CCCO)cc1 do in these assays?
Mtb FBA inh: 6; Mtb BioA inh: -1; FadD28 binding: -6; GDH-TPI inh: 9

Results for COc1ccc(C2CC(c3cccs3)=NN2C(=O)CN2CCCCC2)cc1 (stereo not given) ?
Mtb FBA inh: 5; FadD28 binding: -2; GDH-TPI inh: 12; Mtb hypoxia rep: -6

How did CC1CN(C(C)CO)C(=O)c2cccc(NC(=O)C3CC3)c2OC1CN(C)Cc1ccc(C(F)(F)F)cc1 (stereo not given) do in these assays?
Mtb hypoxia rep: 3

Results for COC(=O)C1(C)CCc2cc(OC)ccc2C1=O (stereo not given) ?
Mtb FBA inh: -1; Mtb BioA inh: 1; FadD28 binding: -1; GDH-TPI inh: -5; Mtb hypoxia rep: 13

Results for CNc1oc(/C=C/c2cccc(OC)c2)nc1C#N ?
Mtb FBA inh: active; Mtb BioA inh: 5; FadD28 binding: 1; GDH-TPI inh: 28; Mtb hypoxia rep: 7

Results for COc1cc(C=C2NC(=O)NC2=O)ccc1O ?
Mtb FBA inh: 4; Mtb BioA inh: -1; FadD28 binding: 2; GDH-TPI inh: 35*

How did O=C(O)C1Nc2c(O)cccc2C2C=CCC12 (stereo not given) do in these assays?
Mtb FBA inh: -6; FadD28 binding: 15*; GDH-TPI inh: 9; Mtb hypoxia rep: 4

Bioassay records deposited in PubChem BioAssay by several laboratories.
